BAZ2B block – blocks human BAZ2B; Q9UIF8; AlphaScreen BAZ2B-H3K14Ac peptide displacement; Potency, µM (series often up to 114 µM), for the others: at the highest dose activity change, negative = inhibition, usual class: inhibitors; 360,000 tested, 4.4% active; note: % is set by controls: 0 for no effect and ±100 for the full control effect; nearly all actives have a fitted effect of over 60% in size
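In this displacement format the biotinylated H3(5-23) peptide acetylated at Lys14 serves as ligand at 50 nM, with BAZ2B at 50 nM in PBS pH 7.4 containing 0.01% Tween-20. Donor and acceptor beads are 10 ug/mL final.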
GLS inh – glutaminase GLS (human) inhibition; O94925; GLS enzymatic activity, qHTS titration; Potency, µM (titrated, usually from 45.5 µM), for inactives: at the highest dose activity change, negative = inhibition, usual class: inhibitors; 410,000 tested, 0.21% active; note: % is set by controls: 0 for no effect and ±100 for the full control effect
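Glutamate formation by hKGA was monitored fluorometrically using coupled glutamate oxidase, HRP and Amplex Red. Substrate was added as 1 mM L-glutamine solution; incubation was 30 min at RT after an initial read.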
JMJD2A Tudor – JMJD2A Tudor domain (human) inhibition; O75164; Potency, µM (top dose mostly 114 µM), for the others: at the top dose activity change, negative = inhibition, most hits filed as inhibitors; 390,000 tested, 4.4% active; AlphaScreen JMJD2A-Tudor / H3K4me3 peptide binding; note: % is set by controls: 0 for no effect and ±100 for the full control effect; nearly all actives have a fitted effect of over 50% in size
HP1b binding inh – HP1-beta chromodomain-methylated histone interaction inhibition | AlphaScreen HP1-beta / biotin-H3K9me3 peptide binding | Potency, µM (titrated, usually from 114 µM), without a hit: at the highest dose activity change, negative = inhibition, most hits filed as inhibitors | 390,000 tested, 0.56% active | AID 540317; note: nearly all actives have a fitted effect of over 70% in size
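HP1-beta protein (50 nM final) preincubated 30 min at room temperature with biotinylated H3(1-18)K9me3 peptide (50 nM) in PBS pH 7.4, 0.01% Tween-20, then compound added for 30 min. AlphaScreen streptavidin donor/nickel chelate acceptor beads (10 ug/mL final), 30 min dark, luminescence read.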
G9a block – G9a (human) methyltransferase inhibition. Q96KQ7. 350,000 tested, 8.8% active. G9a H3K9 monomethylation, AlphaScreen, 2 h. Potency, µM (top dose mostly 102 µM), inactives show at the highest dose activity, negative = inhibition, actives largely listed as inhibitors; note: % is set by controls: 0 for no effect and ±100 for the full control effect; nearly all actives have a fitted effect of over 75% in size
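Step 1: enzyme (final 20 nM) with compound, 15 min RT. Step 2: substrate peptide 500 nM and SAM 20 uM, 2 h RT. Step 3: anti-H3K9me1 antibody and AlphaScreen beads, 10 min, then plate read.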
* marks the source's active call; other numbers are inactive results; ? = inconclusive; . = no result shown; [ ] = another dose, or the depositor's remark. Rows were chosen to be rich in hits. Some 10% of all compounds tested hit in one or more screens of this group. Calls come from the whole dose curve; as a rule, active = well fitted curve in the direction sought with a large enough effect; inconclusive = small, poorly fitted or top-dose-only effect, or another doubt; inactive = no such curve, though single readings can be large; an effect the other way counts as inactive or inconclusive. Potency is the fitted concentration of half-maximal effect.

SMILES	BAZ2B block	GLS inh	JMJD2A Tudor	HP1b binding inh	G9a block
COc1cc(CN2CCN(C(=O)c3ccc(-c4ccccc4)cc3)CC2)cc(OC)c1OC	15%	-3%	7.9µM*	?	.
O=C(C[n+]1cc(Br)cc2ccccc21)c1ccc(Br)cc1	-34%	0%	?	5%	28µM*
CCc1cccc(CC)c1NC(=O)c1ccc2c(c1)CCN2S(=O)(=O)c1ccccc1	1%	0%	-12%	7%	2.5µM*
COc1cccc(/C=N/n2c(COc3ccccc3)n[nH]c2=S)c1O	-32%	2%	50µM*	?	16µM*
CCOc1ccc(C(C)=O)cc1N1C(=O)C2C(C1=O)C1C=CC2C12CC2 (stereo not given)	50µM*	3%	-1%	29%	-9%
CCOC(=O)c1c(C)n(C(=O)c2ccco2)c(=O)n1C(=O)c1ccco1	-4%	21%	-32%	26%	56µM*
CCOC(=O)c1c(C)[nH]c(NC(=O)Nc2ccc(NC(C)=O)cc2)c1C	-2%	9%	-21%	26%	-13%
O=C1N[C@@H](Cc2ccccc2)C(=O)N2CCCC12 (stereo not given in full)	.	3%	-23%	7%	25%[135 µM]
CCCCn1nc(C(=O)N(C)CC(=O)Nc2cccc(F)c2)c2ccccc2c1=O	5%	-9%	-2%	36%	35µM*
CC(C)C[C@@H](CN)NC(=O)c1nc[nH]c1C(=O)N[C@@H](C)C(=O)CNC[C@H](CC(C)C)NC(=O)c1nc[nH]c1C(=O)N[C@@H](Cc1ccccc1)C(=O)O	.	?	79µM*	48%	.
Oc1ccc(N2CCN(C(=S)NCCc3ccccc3)CC2)cc1	?	12%	?	?	7.1µM*
O=C(O)c1cccnc1SC1CC(=O)N(c2ccc(OC(F)F)cc2)C1=O (stereo not given)	-18%	3%	-4%	22%	45µM*
CCN1CCN(c2cc(C)c3cc(NC(=S)N4CCOCC4)ccc3n2)CC1	-25%	42%	-13%	11%[57 µM]	40µM*
COC(=O)/C(C#N)=C/c1ccc(OC(=O)c2ccccn2)cc1	7.1µM*	10%	8.9µM*	44%	7.9µM*
Cc1cc(C)n(-c2nc3cc(Cl)c(Cl)cc3nc2Nc2ccc(F)cc2C)n1	4%	-1%	6%	38%	1%[59 µM]
COC(=O)Cn1c(CN2CCc3ccccc3C2)nc2c1c(=O)n(C)c(=O)n2C	12%	-17%	-15%	55%	50µM*
O=C(NCCc1csc(-c2ccccc2)n1)c1ccc(Br)o1	-3%	-2%	0%	29%	1%[59 µM]
COc1ccc(N2CCN(CCCNC(=O)c3cc(Nc4ccccc4OC)nc4ccccc34)CC2)cc1	10µM*	31%	35µM*	?	10µM*
O=[N+]([O-])c1cnccc1Nc1cccc(F)c1	?	0%	-30%	3%	7.1µM*
Cc1ccc(NC(=O)Cn2c(=O)c(CNc3ccccc3)cc3cc4c(cc32)OCCO4)cc1	1%	-20%	-16%	22%	-11%[59 µM]
COCCCNCCCCOc1c(Cl)cc(C)cc1Br	22µM*	0%	2.5µM*	?	.
O=C(Nn1c(=O)[nH]c2ccccc2c1=O)c1ccco1	6%	-4%	3%	27%	7%
Cc1onc(-c2c(Cl)cccc2Cl)c1C(=O)NNc1ccccc1	?	?	79µM*	-30%	.
Cc1ccc(C)c(NC(=O)C(Sc2nnc(-c3cccs3)o2)c2ccccc2)c1 (stereo not given)	2%	9%	-22%	?	79µM*
Cc1ccc(OCCCCn2ccnc2)c(Cl)c1	-38%	-9%	?	-1%	-16%[59 µM]
SMILES	BAZ2B block	GLS inh	JMJD2A Tudor	HP1b binding inh	G9a block
CC(=O)Nc1cc(NC(C)=O)cc(C(=O)N2CCCC3CCCCC32)c1 (stereo not given)	50µM*	?	56µM*	?	50µM*
CCCCN(CCCC)CCCNC(=O)C1CC(c2ccc(C(F)(F)F)cc2)=NO1 (stereo not given)	7%	-1%	-12%	31%	-5%[59 µM]
Oc1c(I)cc(I)c2cccnc12	9%	6%	56µM*	-20%	50µM*
COc1ccccc1N1CCN(/N=C/c2cccc(OC)c2OC)CC1	35µM*	9%	?	?	50µM*
COc1cc(/C=N/NC(=O)CCOc2ccccc2C)cc(Br)c1O	-16%	1%	0%[11.4 µM]	-1%	50µM*
CCOc1ccc(NC(=O)COC(=O)CSCC(=O)Nc2ccc(C)cc2C)cc1	4%	-2%	2%	34%	0%[12.7 µM]
COC(=O)C(Cc1ccccc1)OS(N)(=O)=O (stereo not given)	-1%	2%	-11%	30%	-4%
Cc1ccccc1CNC(=O)c1ccc2[nH]c(C)c(C)c2c1	40µM*	6%	50µM*	-16%	?
COc1ccc(OC)c(Nc2ncnc3c2cnn3-c2cccc(C)c2)c1	3%	6%	-28%	14%	-7%[59 µM]
c1ncc(CC2CCNCC2)[nH]1	.	.	.	.	7%[59 µM]
CC(C)(C)C1CCc2c(sc3nnn(CCOc4ccccc4)c(=O)c23)C1 (stereo not given)	-13%	-5%	-18%	58%	20%[59 µM]
CCCCC1=CC2=CC(=O)C(C)(OC(=O)CC)C(=O)C2=CN1CCN1CCOCC1 (stereo not given)	-16%	-12%	-15%	33%	2%[59 µM]
O=C1C(=Cc2cccs2)Oc2ccccc21	.	7%	-30%	7%[57 µM]	.
COc1cc(C(=O)NCC(c2ccc(N(C)C)cc2)N2CCCC2)cc(OC)c1OC (stereo not given)	-27%	21%	-31%	13%	-33%[59 µM]
CCN1CCN(S(=O)(=O)c2ccc(Cl)c(C(=O)Nc3ccccc3N3CCCC3)c2)CC1	?	27%	?	-18%	24%[0.501 µM]
O=C1CC(c2ccc(O)cc2)Oc2cc(O)ccc21 (stereo not given)	.	10%	-16%	23%	.
CCC(C)(C)n1nnnc1C(c1ccc(O)c(OC)c1)N1CCN(c2nc3ccccc3s2)CC1 (stereo not given)	-36%	2%	-32%	-28%	2.5µM*
Cc1ccc(-n2cnc3c(sc4nc(N5CCOCC5)c5c(c43)CCCC5)c2=O)cc1	-12%	0%	-14%	51%	50µM*
CC(=O)Cc1nsc(NC(=O)c2ccc(-c3cc(Cl)ccc3Cl)o2)n1	-16%	5%	-4%	40%	-23%
Cc1ccnc2nc(C(=O)Nc3nnc(CC(C)C)s3)nn12	-35%	-3%	45µM*	17%	25µM*
CCOc1cc(C(N)=O)cc(Cl)c1OCc1ccccc1	?	-2%	-12%	24%	-7%[59 µM]
COc1ccccc1NC(=O)C(=O)NNC(=O)c1ccco1	?	23%	?	16%	8.9µM*
CCOc1ccc2nc(NC(=O)C34CC5CC(CC(NC(C)=O)(C5)C3)C4)sc2c1	-14%	0%	-31%	-4%	16µM*
Cc1cccnc1C1=NOC(Cc2ccccc2)C(=O)N1Cc1ccc(F)cc1 (stereo not given)	.	-3%	.	.	.
COc1ccc(Cl)c2sc(N(CCN(C)C)C(=O)CCS(=O)(=O)c3ccc(C)cc3)nc12	-9%	1%	-25%	2%	10µM*
C[C@H]1CN([C@@H](C)CO)C(=O)CCCn2nncc2CO[C@H]1CN(C)C(=O)C1CCCCC1	.	-5%	.	.	.
